Each sequence was assayed against PUM1 PUF domain R5-RHI (Homo sapiens, UniProt Q14671 828-1176, C1007R;R1008H;Q1011I) (assay: yeast three-hybrid, YBZ-1, SC-Leu-His + 0.5 mM 3-AT, 4 days). Settings: tags: N-Gal4 AD-HA kept; label: inside an RPR1-promoter hybrid RNA with tandem MS2 sites; ssRNA.
Outline: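 The interaction score is the log change in variant frequency from input to selection. Scores were computed in log2 with a pseudocount of 1 for absent variants, using Illumina sequencing of PCR-amplified repeat regions. The input came from four days on SC-Leu and the selection from four days on SC-Leu-His + 0.5 mM 3-AT. The cells were strain YBZ-1 (LexA–MS2 coat fusion, HIS3 reporter) co-expressing Pumilio-1 PUF domain libraries and matching RNA elements from a centromeric plasmid.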

Sequence | binding signal
GGCUAGAACUAGUGGAUCCCCCGGCGCCCGGCGGCUCGAGCCCGGGUAAGUGUUAAUAGUCUGCAUGCCGCCGGGCGCCAUGCCUGCAGGUCGACUCUAGAAAACAUG | 5.86 log2 enrichment (interaction score)
GGCUAGAACUAGUGGAUCCCCCGGCGCCCGGCGGCUCGAGCCCGGGUAAGUGUCAAUAGUCUGCAUGCCGCCGGGCGCCAUGCCUGCAGGUCGACUCUAGAAAACAUG | 4.97 log2 enrichment (interaction score)
GGCUAGAACUAGUGGAUCCCCCGGCGCCCGGCGGCUCGAGCCCGGGUAAGUGUAAAUAGUCUGCAUGCCGCCGGGCGCCAUGCCUGCAGGUCGACUCUAGAAAACAUG | 3.02 log2 enrichment (interaction score)
